# Assay outcomes as filed in PubChem BioAssay.
# Shown is part of a subset that was picked to be rich in hits.
# IDE exosite FP: exo-site inhibitors of human IDE, primary screen, biochemical, fluorescence anisotropy, probe displacement; Insulin-degrading enzyme (Homo sapiens), P14735; purified IDE, FL-6b probe fluorescence polarization; stronger effect = lower value; z-score at 20 µM; 6.3% of 17,000 active; AID 1259349, 2017;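 active = z-score of -3 or lower, meaning strong loss of probe binding signal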;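 note: His-tagged human IDE residues 42-1019 made in E. coli with 30 nM FL-6b probe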
# Target sequence (P14735 42-1019 limits assumed): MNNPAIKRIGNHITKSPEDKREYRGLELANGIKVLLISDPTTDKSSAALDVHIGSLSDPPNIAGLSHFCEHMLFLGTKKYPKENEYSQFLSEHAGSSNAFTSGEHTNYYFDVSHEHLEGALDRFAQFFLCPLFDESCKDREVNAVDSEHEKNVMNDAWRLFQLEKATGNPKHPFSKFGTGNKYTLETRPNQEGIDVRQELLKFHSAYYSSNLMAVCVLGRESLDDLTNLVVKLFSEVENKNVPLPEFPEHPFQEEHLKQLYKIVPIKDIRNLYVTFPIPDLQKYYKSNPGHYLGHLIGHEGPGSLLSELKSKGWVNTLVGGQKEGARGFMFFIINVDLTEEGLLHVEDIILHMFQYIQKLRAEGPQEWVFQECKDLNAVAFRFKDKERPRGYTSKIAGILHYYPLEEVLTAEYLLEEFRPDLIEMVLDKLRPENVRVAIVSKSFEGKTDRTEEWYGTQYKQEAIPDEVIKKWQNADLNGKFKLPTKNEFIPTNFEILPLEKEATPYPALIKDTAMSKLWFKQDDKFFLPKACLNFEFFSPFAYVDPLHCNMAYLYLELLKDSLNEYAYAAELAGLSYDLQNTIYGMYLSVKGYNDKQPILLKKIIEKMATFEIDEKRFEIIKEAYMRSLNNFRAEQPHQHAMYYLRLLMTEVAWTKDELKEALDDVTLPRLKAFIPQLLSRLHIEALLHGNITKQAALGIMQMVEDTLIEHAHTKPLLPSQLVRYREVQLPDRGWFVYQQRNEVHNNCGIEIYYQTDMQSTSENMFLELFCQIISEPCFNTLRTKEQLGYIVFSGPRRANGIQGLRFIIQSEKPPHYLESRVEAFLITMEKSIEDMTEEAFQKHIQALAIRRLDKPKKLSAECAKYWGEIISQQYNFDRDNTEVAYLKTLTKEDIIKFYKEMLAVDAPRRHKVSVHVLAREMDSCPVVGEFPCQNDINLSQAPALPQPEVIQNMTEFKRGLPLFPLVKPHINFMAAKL
# An asterisk follows results filed as active.
SMILES,IDE exosite FP
CC(=O)N1CCCCN2[C@H](CO)[C@@H](c3ccc(-c4cccc(C)c4)cc3)[C@H]2C1,-5.7*
CCC(=O)N1[C@H](CO)[C@@H](c2ccc(-c3cccc(OC)c3)cc2)C12CN(C(C)=O)C2,-1.2
COCC(=O)N1CC2(C1)CN(Cc1cccc(F)c1)[C@@H](CO)c1c2c2ccc(OC)cc2n1C,-0.12
COc1ccc(-c2ccc([C@@H]3[C@H](C#N)N[C@H]3CO)cc2)cc1,4.1
COc1ccc2c3c(n(C)c2c1)[C@@H](CO)N(Cc1ccccc1)CC31CN(CC2CC2)C1,0.57
COc1ccccc1-c1ccc2c(c1)[C@H]1[C@H](CCN1C(=O)CN1CCOCC1)[C@H](CO)N2C,-3.3*
COCC(=O)N1CC(=O)N2[C@@H](CO)[C@H](c3ccc(C#Cc4cccnc4)cc3)[C@@H]2C1,1.1
COc1ccccc1C#Cc1ccc([C@@H]2[C@@H](CO)N(C(=O)C3CCCCC3)[C@H]2C#N)cc1,-1.7
CO[C@@H]1CC[C@H]2CCOc3c(C#N)cccc3C(=O)N(C)CCCC(=O)N(C)C[C@@H]1O2,0.24
CC(=O)N1CCCCN2[C@@H](CO)[C@H](c3ccc(-c4ccc(C)cc4)cc3)[C@@H]2C1,-0.57
O=C(NC[C@H]1N[C@H](CO)[C@@H]1c1ccccc1)C1CC1,3
N#C[C@@H]1[C@H](c2ccc(C#Cc3ccccc3F)cc2)[C@@H](CO)N1C(=O)c1cccnc1,-4*
O=C(C1CC1)N1CC(=O)N2[C@H](CO)[C@H](c3ccc(C#Cc4cccc(F)c4)cc3)[C@H]2C1,-9.6*
CN1CCCCN2[C@@H](CO)[C@@H](c3ccc(/C=C/c4ccccc4)cc3)[C@@H]2C1,-6.8*
O=C(c1cccc(F)c1)N1CC(=O)N2[C@H](CO)[C@@H](c3ccc(-c4ccccc4)cc3)[C@@H]2C1,-0.16
COCC(=O)N1CCCCN2[C@@H](CO)[C@H](c3ccc(-c4ccc(F)cc4)cc3)[C@@H]2C1,2.1
CN(C)C(=O)c1cccc(-c2ccc(C3[C@@H]4CN(C(=O)c5cnccn5)C[C@H]3N4)cc2)c1 (stereo not given in full),0.092
COC(=O)[C@H]1[C@H](CO)[C@H]2Cn3c(ccc(C4=CCCC4)c3=O)[C@H]2N1C(=O)Cc1cccnc1,-0.33
COc1cc(CN2CC3(CN(C(=O)Nc4c(C)noc4C)C3)c3c([nH]c4cc(OC)ccc34)[C@@H]2CO)cc(OC)c1,-1.9
Cc1noc(C)c1NC(=O)Nc1ccc2c(c1)C(=O)N([C@@H](C)CO)C[C@@H](C)[C@H](CN(C)S(=O)(=O)c1cccs1)OCCCC[C@@H](C)O2,1.4
O=C(c1ccccc1)N1CC(=O)N2[C@H](CO)[C@@H](c3ccc(/C=C/c4ccccc4)cc3)[C@H]2C1,-0.53
C[C@@H]1CN([C@H](C)CO)C(=O)c2cc(NC(=O)Nc3cccc4ccccc34)ccc2O[C@@H](C)CCCCO[C@H]1CN(C)S(=O)(=O)c1cn(C)cn1,-1.4
CN(C)C(=O)c1ccc(-c2ccc([C@H]3[C@@H](CO)N4CCCCN(Cc5cccnc5)C[C@H]34)cc2)cc1,0.1
COc1cccc(-c2ccc([C@H]3[C@@H](CO)N4C(=O)CN(C(=O)c5cccnc5)C[C@@H]34)cc2)c1,-1.8
COCC(=O)N1CC(=O)N2[C@@H](CO)[C@@H](c3ccc(C#Cc4cccnc4)cc3)[C@@H]2C1,-0.85
SMILES,IDE exosite FP
COc1ccccc1NC(=O)N1CC(=O)N2[C@@H](CO)[C@H](c3ccc(C#Cc4ccc(F)cc4)cc3)[C@@H]2C1,4.8
OC[C@@H]1[C@@H](c2ccc(/C=C/c3ccccc3)cc2)[C@H]2CN(Cc3ccncc3)CCCCN12,-5.2*
COc1ccc(-c2ccc([C@@H]3[C@@H](C#N)N(C(=O)C4CC4)[C@H]3CO)cc2)cc1,1.7
CS(=O)(=O)N1CCCCN2[C@H](CO)[C@@H](c3ccc(C4=CCCC4)cc3)[C@H]2C1,5.1
O=S(=O)(c1ccccc1F)N1CCCCN2[C@H](CO)[C@@H](c3ccc(-c4cccnc4)cc3)[C@@H]2C1,-7.7*
CCS(=O)(=O)Nc1ccc2c(c1)C(=O)N(C)[C@H]1CC[C@@H](CC(=O)NCc3ccc(OC)cc3)O[C@@H]1CO2,-4.2*
C/C=C/c1ccc([C@@H]2[C@@H](CO)N3C(=O)CN(C(=O)c4ccc(F)cc4)C[C@H]23)cc1,0.44
O=C(NC1CCCC1)N1CCCCN2[C@H](CO)[C@@H](c3ccc(-c4cncnc4)cc3)[C@H]2C1,2.2
O=C(C1CCCCC1)N1CC(=O)N2[C@H](CO)[C@@H](c3ccc(Br)cc3)[C@H]2C1,4.5
O=C(CC1CC1)N1CC(=O)N2[C@H](C1)[C@@H](c1ccc(C#Cc3ccccc3)cc1)[C@@H]2CO,-8.5*
O=C(NC1CCCCC1)[C@@H]1[C@@H](CO)[C@@H]2Cn3c(cccc3=O)[C@H]1N2Cc1cccnc1,0.87
O=C(c1cccnc1)N1CCCCN2[C@H](C1)[C@@H](c1ccc(C#Cc3ccccn3)cc1)[C@@H]2CO,-3.8*
N#Cc1ccc(-c2ccc([C@@H]3[C@@H](CO)N4CCCCN(C(=O)Nc5ccc(F)cc5)C[C@@H]34)cc2)cc1,1.8
CC(C)NC(=O)N1CCCCN2[C@H](C1)[C@H](c1ccc(C#CC3CC3)cc1)[C@@H]2CO,-2.3
CO[C@@H]1CN(C)C(=O)c2cc(NC(=O)c3cccc(F)c3)ccc2OC[C@@H](C)N(C)C[C@@H]1C,-1.2
COc1ccccc1NC(=O)N1C[C@H](O)COC[C@@H]2O[C@@H](CC(=O)N3CCC(Cc4ccccc4)CC3)CC[C@H]21,0.006
COc1ccc(NC(=O)N2CC(=O)N3[C@H](CO)[C@H](c4ccc(/C=C/c5ccccc5)cc4)[C@H]3C2)cc1,-1.8
CC(C)NC(=O)N1CCCCN2[C@H](CO)[C@H](c3ccc(Br)cc3)[C@H]2C1,2.4
C/C=C/c1ccccc1[C@@H]1[C@@H](C#N)N(S(=O)(=O)c2cccc(F)c2)[C@H]1CO,4
C[C@H]1CN([C@@H](C)CO)C(=O)Cc2cc(NC(=O)Nc3ccc(F)cc3)ccc2O[C@H]1CN(C)S(C)(=O)=O,0.97
C/C=C/c1ccc([C@H]2[C@@H](CO)N(C(=O)C3CC3)[C@H]2CNC(=O)CN(C)C)cc1,0.9
CN(C[C@H]1N[C@@H](CO)[C@H]1c1ccc(-c2ccc(F)cc2)cc1)C(=O)C1CCC1,-0.83
O=C(Cc1ccccn1)N1CC(=O)N2[C@H](C1)[C@H](c1ccc(C#CC3CC3)cc1)[C@@H]2CO,0.55
O=S(=O)(c1ccccc1F)N1CCCCN2[C@H](CO)[C@H](c3ccc(-c4ccccc4)cc3)[C@H]2C1,1.9
Cc1ccccc1-c1ccc([C@H]2[C@H]3CN(S(=O)(=O)Cc4ccccc4)CCCCN3[C@H]2CO)cc1,1.7
SMILES,IDE exosite FP
CC(C)NC(=O)N1CCCCN2[C@H](C1)[C@@H](c1ccc(Br)cc1)[C@@H]2CO,2.7
Cc1cccc(-c2ccc(C3[C@@H]4CN(C(=O)Cc5ccncc5)C[C@H]3N4)cc2)c1 (stereo not given in full),0.11
CO[C@@H]1CN(C)C(=O)c2cc(NC(=O)Nc3ccccc3F)ccc2OC[C@H](C)N(CCC(F)(F)F)C[C@H]1C,0.3
COCC(=O)N1CC(=O)N2[C@H](C1)[C@@H](c1ccc(C#CC3CCCCC3)cc1)[C@@H]2CO,-11*
O=C(Cc1cccnc1)N1CC(=O)N2[C@H](C1)[C@H](c1ccc(C#CC3CC3)cc1)[C@@H]2CO,-1.5
CN(C)CC#Cc1ccc([C@@H]2[C@H]3CN(C(=O)Nc4ccc(F)cc4)CCCCN3[C@H]2CO)cc1,2.2
N#C[C@@H]1[C@@H](c2ccc(C3=CCCC3)cc2)[C@@H](CO)N1C(=O)C1CCC1,2
COc1ccc(S(=O)(=O)N2[C@@H]3CNC[C@H]2C3c2ccc(-c3ccncc3)cc2)cc1 (stereo not given in full),3.1
